± gives the standard deviation of the averaged measurements.
Experiments:
DLD1 [1] = assay: cell viability (CellTiter-Glo) relative to plate median (fraction of plate median); higher = more viable cells; settings: 5 µM; treatment time 24 h; reporter: 7TFP
Method in brief: (§1)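 Per-well firefly luciferase or CellTiterGlo luminescence, normalised to the plate median, is what is reported. It was measured in colorectal cancer cells with stable lentiviral TCF/Wnt firefly luciferase reporters after a 24 h treatment with library compounds at a final 5 µM. The mean of two independent replicates is given.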

HCT116 = assay: as above; settings: 5 µM; treatment time 24 h; reporter: TCF4/Wnt
Method in brief: as §1

SW480 [2] = assay: as above; settings: 5 µM; treatment time 24 h; reporter: 7TFP
Method in brief: as §1

DLD1 [3] = assay: TCF/Wnt firefly luciferase reporter signal relative to plate median (fraction of plate median); higher = higher Wnt reporter signal; settings: 5 µM; treatment time 24 h; reporter: 7TFP
Method in brief: as §1

SW480 [4] = assay: as above; settings: 5 µM; treatment time 24 h; reporter: 7TFP
Method in brief: as §1

Compound | cell viability (DLD1 [1]) | cell viability (HCT116) | cell viability (SW480 [2]) | TCF/Wnt firefly luciferase reporter signal (DLD1 [3]) | TCF/Wnt firefly luciferase reporter signal (SW480 [4])
CCC1=C[C@@H]2CN(C1)Cc1c([nH]c3ccccc13)[C@@](C(=O)OC)(c1cc3c(cc1OC)N(C)[C@H]1[C@@](O)(C(=O)OC)[C@H](OC(C)=O)[C@]4(CC)C=CCN5CC[C@]31[C@@H]54)C2 | 1 ± 0.11 | 0.544 ± 0.17 | 1.12 ± 0.11 | 0.911 ± 0.13 | 0.892 ± 0.12
COc1ccc2cc1Oc1ccc(cc1)C[C@H]1c3c(cc4c(c3Oc3cc5c(cc3OC)CCN(C)[C@@H]5C2)OCO4)CCN1C | 1.02 ± 0.052 | 0.934 ± 0.052 | 1.14 ± 0.035 | 1 ± 0.054 | 1.05 ± 0.028
O=c1c(-c2ccc(O)cc2)coc2cc(O)ccc12 | 1.01 | 0.9665 ± 0.0021 | 0.902 ± 0.0042 | 0.978 ± 0.059 | 0.971 ± 0.025
Oc1c(I)cc(I)c2cccnc12 | 0.992 ± 0.11 | 0.931 ± 0.035 | 0.939 ± 0.016 | 0.928 ± 0.026 | 0.984 ± 0.14
C[C@](N)(Cc1ccc(O)cc1)C(=O)O [alpha-METHYL-L-TYROSINE] | 1.08 ± 0.11 | 1.07 ± 0.078 | 0.944 ± 0.016 | 0.896 ± 0.02 | 0.974 ± 0.11
C=C[C@H]1CN2CC[C@H]1C[C@@H]2[C@@H](O)c1ccnc2ccc(OC)cc12 | 0.963 ± 0.052 | 0.966 ± 0.042 | 0.977 ± 0.047 | 1.21 ± 0.14 | 0.933 ± 0.021
NC(N)=Nc1nc(CSCC/C(N)=N/S(N)(=O)=O)cs1 | 1 ± 0.083 | 1.01 ± 0.028 | 0.916 ± 0.054 | 1.12 ± 0.092 | 1.11 ± 0.035
COc1ccc(C2C(=O)c3ccccc3C2=O)cc1 | 0.997 ± 0.061 | 0.984 ± 0.08 | 1.01 ± 0.045 | 0.933 ± 0.095 | 0.94 ± 0.021
CCn1cc(C(=O)O)c(=O)c2cc(F)c(N3CCNC(C)C3)c(F)c21 (stereo not given) | 0.971 ± 0.056 | 1.05 ± 0.057 | 0.98 ± 0.012 | 1.13 ± 0.057 | 0.997 ± 0.061
O=C1CN(/N=C/c2ccc(-c3ccc([N+](=O)[O-])cc3)o2)C(=O)N1 | 0.999 ± 0.044 | 0.9895 ± 0.005 | 0.97 ± 0.018 | 1 ± 0.042 | 1.02 ± 0.014
COc1ccc(C(=O)c2ccc(O)cc2)c(O)c1O | 1.015 ± 0.0071 | 0.971 ± 0.028 | 1.04 ± 0.078 | 1.03 ± 0.028 | 1.06 ± 0.057
CC(C(=O)O)c1ccc(N2Cc3ccccc3C2=O)cc1 (stereo not given) | 0.986 ± 0.035 | 1.06 ± 0.035 | 0.992 ± 0.054 | 0.99 ± 0.14 | 1.05 ± 0.064
C=C(C)[C@@H]1C[C@H](O)[C@]2(C(=O)O[C@@H]3O[C@H](CO[C@@H]4O[C@H](CO)[C@@H](O[C@@H]5O[C@@H](C)[C@H](O)[C@@H](O)[C@H]5O)[C@H](O)[C@H]4O)[C@@H](O)[C@H](O)[C@H]3O)CC[C@]3(C)[C@H](C[C@H]4OC(=O)C[C@@H](O)[C@]5(C)[C@@H]4[C@@]3(C)CC[C@H]5C(=C)C)[C@@H]12 [22alpha-hydroxychiisanoside (4)] | 0.87 ± 0.055 | 0.878 ± 0.06 | 0.937 ± 0.033 | 0.803 ± 0.0042 | 0.951 ± 0.029
COc1ccc(-c2cc(=O)c3c(O)cc(OC)c(OC)c3o2)c(OC)c1 | 0.978 ± 0.088 | 0.988 ± 0.016 | 1.02 ± 0.064 | 0.9025 ± 0.005 | 0.896 ± 0.067
COc1ccc(C(=O)O)c(O)c1OC | 0.991 ± 0.055 | 0.977 ± 0.12 | 0.9195 ± 0.00071 | 0.803 ± 0.069 | 0.905 ± 0.19
CC(=O)N[C@@H](CS)C(=O)O | 0.994 ± 0.037 | 0.988 ± 0.12 | 0.993 ± 0.0042 | 1.1 ± 0.14 | 1.07 ± 0.16
COC(=O)Nc1nc2cc(C(=O)c3ccccc3)ccc2[nH]1 | 0.884 ± 0.069 | 0.801 ± 0.1 | 1 ± 0.028 | 0.896 ± 0.027 | 0.94 ± 0.023
CC[C@H](/C=C/[C@@H](C)[C@H]1CC[C@H]2[C@@H]3CCC4=CC(=O)CC[C@]4(C)[C@H]3CC[C@]12C)C(C)C | 0.999 ± 0.087 | 0.976 ± 0.18 | 1.02 ± 0.041 | 1.05 | 1.06 ± 0.028

Compound | cell viability (DLD1 [1]) | cell viability (HCT116) | cell viability (SW480 [2]) | TCF/Wnt firefly luciferase reporter signal (DLD1 [3]) | TCF/Wnt firefly luciferase reporter signal (SW480 [4])
NCCCS(=O)(=O)O | 0.999 ± 0.044 | 0.993 ± 0.052 | 0.974 ± 0.011 | 0.969 ± 0.14 | 1.11 ± 0.05
CN(C)CCCN1c2ccccc2Sc2ccccc21 | 0.908 ± 0.056 | 0.908 ± 0.032 | 0.96 ± 0.071 | 0.92 ± 0.021 | 0.895 ± 0.069
NCCc1c[nH]cn1 | 1.06 ± 0.028 | 1.02 ± 0.021 | 1.04 ± 0.062 | 1.12 | 1.06 ± 0.014
C[C@@H]1C[C@H]2[C@@H]3CCC4=CC(=O)C=C[C@]4(C)[C@@]3(F)[C@@H](O)C[C@]2(C)[C@@]1(O)C(=O)CO | 1.06 ± 0.071 | 1.05 ± 0.057 | 0.977 ± 0.016 | 1.04 ± 0.082 | 1.05 ± 0.035
Cn1c(=O)c2nc[nH]c2n(C)c1=O | 0.996 ± 0.13 | 1.04 ± 0.021 | 1.07 ± 0.035 | 1.19 ± 0.014 | 0.986 ± 0.077
C/N=C(/NC#N)NCCSCc1csc(NC(=N)N)n1 | 1 ± 0.068 | 0.975 ± 0.078 | 1.01 ± 0.014 | 1.12 ± 0.021 | 1.11 ± 0.064
CN1CCN(CC/C=C2/c3ccccc3Sc3ccc(S(=O)(=O)N(C)C)cc32)CC1 | 1.07 ± 0.078 | 1.16 ± 0.042 | 1.07 ± 0.064 | 1.11 ± 0.078 | 0.983 ± 0.17
CC1=CC(=O)C(C(C)C)=CC1=O | 1.04 ± 0.057 | 1.03 ± 0.054 | 1.05 ± 0.014 | 1.09 ± 0.11 | 1.1 ± 0.064
Cc1cc(C2CCCCC2)n(O)c(=O)c1 | 1.02 ± 0.014 | 0.454 ± 0.12 | 1.24 ± 0.18 | 0.795 ± 0.077 | 1 ± 0.13
O=c1c2cc(O)c(O)cc2oc2cc(O)c([C@@H]3O[C@H](CO)[C@@H](O)[C@H](O)[C@H]3O)c(O)c12 | 1.09 ± 0.13 | 1.045 ± 0.0071 | 1.05 ± 0.035 | 0.988 ± 0.06 | 0.957 ± 0.061
COc1ccc2c(=O)c(CC(=O)O)coc2c1 | 0.968 ± 0.059 | 0.984 ± 0.08 | 0.968 ± 0.012 | 1 ± 0.021 | 0.985 ± 0.092
O=C(O)c1cccnc1C(=O)O | 1.07 ± 0.021 | 1.095 ± 0.0071 | 1.03 ± 0.014 | 1.04 ± 0.15 | 1.1 ± 0.085
O=c1cc(CO)occ1O [Kojic acid (Biofocus)] | 0.943 ± 0.08 | 1.02 ± 0.083 | 0.994 ± 0.093 | 1.21 ± 0.13 | 1.12 ± 0.035
CC1(C)C(=O)C=C[C@@]2(C)C1CC(=O)[C@@]1(C)C3=CC(=O)O[C@@H](c4ccoc4)[C@]3(C)CCC12 (stereo not given in full) | 0.921 ± 0.04 | 0.988 ± 0.045 | 0.977 ± 0.027 | 0.913 ± 0.03 | 0.956 ± 0.076
COC(=O)[C@H](Cc1ccccc1)NC(=O)[C@@H](N)CC(=O)O | 0.952 ± 0.082 | 1.08 ± 0.11 | 1.06 ± 0.014 | 1.045 ± 0.0071 | 0.985 ± 0.14
CC(=O)OC1CC[C@@]2(C)C(CC[C@H]3[C@@H]4CC=C(C(C)=O)[C@@]4(C)C(=O)C[C@@H]32)C1 (stereo not given in full) | 1 ± 0.012 | 1.05 ± 0.081 | 1.04 ± 0.072 | 1.08 ± 0.014 | 1.06 ± 0.05
COc1ccc2cc(CCC(C)=O)ccc2c1 | 0.968 ± 0.074 | 0.905 ± 0.09 | 0.925 ± 0.0085 | 1.24 ± 0.27 | 1.25 ± 0.035

Reference: the supplement of paper PMC6522484
